The values that follow come from PubChem BioAssay (NCI).

Compounds without any hit were thinned out: in the full panel of roughly 79,000, 15% have a hit. Unmarked numbers belong to inactive results. Active and inactive are the calls of the source. Rule as the data show it: active = growth inhibition above about 70%; inactive = the rest.

A short description of test [1]: NCI Yeast Anticancer Drug Screen. Data for the rad50 strain (AID 155).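 Also: 0% = growth of vehicle-only cultures of the same strain.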 The following applies: S. cerevisiae rad50 strain growth inhibition; at 50.0 µM; active compounds read high. In outline: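 Vehicle-treated cultures provide the reference for the growth inhibition reported for compound-exposed, repair-deficient yeast.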
Test [2] in a line: NCI Yeast Anticancer Drug Screen. Data for the mec2-1 strain (AID 157). The following applies: S. cerevisiae mec2-1 strain, at 50.0 µM, active compounds read high. In outline:
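Using mec2-1 yeast: add compound, measure growth, express inhibition versus vehicle-treated cultures.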

Test [3] can be described thus: NCI Yeast Anticancer Drug Screen. Data for the sgs1 mgt1 strain (AID 161).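 Also: 0% = growth of cultures given vehicle only.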 The following applies: S. cerevisiae sgs1 mgt1 strain, at 50.0 µM, active compounds read high. The procedure, abridged: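 Growth of a repair-deficient yeast mutant was monitored after compound treatment and expressed as inhibition relative to vehicle-treated cultures.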
A short description of test [4]: NCI Yeast Anticancer Drug Screen. Data for the cln2 rad14 strain (AID 165).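 Also: 0% = growth equal to vehicle treated cultures.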 To be noted: S. cerevisiae cln2 rad14 strain, at 50.0 µM, active compounds read high. The procedure, abridged: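 Yeast strain cln2 rad14, bearing defects in cell cycle control and DNA repair, serves as the test system; values reflect growth inhibition compared with vehicle.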
The nature of test [5]: NCI Yeast Anticancer Drug Screen. Data for the bub3 strain (AID 167). To be noted: S. cerevisiae bub3 mutant strain, at 50.0 µM, active compounds read high. In outline: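 Mutant yeast screening strain plus compound; vehicle-treated cultures serve as the 0% inhibition reference.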
Test [6] in a line: NCI Yeast Anticancer Drug Screen. Data for the mlh1 rad18 strain (AID 175). To be noted: S. cerevisiae mlh1 rad18 strain growth inhibition; at 50.0 µM; active compounds read high. In outline:
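Steps: expose repair-defective yeast to compound; measure growth; express inhibition against vehicle-treated controls.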

Turning to `Cc1cccc(C)c1NC(=O)CCC/C(CC(=O)c1ccc(F)cc1)=N\NC(=O)C(=O)NN`, the growth inhibition in test [1] was 20.2%; in test [2], 2.7%; in test [3], 2.4%; in test [4] it was -32.1%; in test [5] it was -4.9%; in test [6], 19.8%.
On to `S=c1[nH]c(=S)c2[nH]cnc2[nH]1`, for which the growth inhibition was -7.4% in test [1]; -5.45% in test [2]; -7.1% in test [3]; -7.35% in test [4]; -4.95% in test [5]; -0.3% in test [6].
As to `COC1/C=C\OC2(C)Oc3c(C)c(O)c4c(O)c(c(/C=N\NC(=O)CC(=O)N/N=C/c5c6c(O)c7c(O)c(C)c8c(c7c5O)C(=O)C(C)(O/C=C/C(OC)C(C)C(OC(C)=O)C(C)C(O)C(C)C(O)C(C)/C=C/C=C(C)C(=O)N6)O8)c(O)c4c3C2=O)NC(=O)/C(C)=C\C=C/C(C)C(O)C(C)C(O)C(C)C(OC(C)=O)C1C` (stereo unspecified), the growth inhibition was -4.5% in test [1]; 6.3% in test [2]; -2.2% in test [3]; -5.4% in test [4]; 6.75% in test [5]; -16.4% in test [6].
`Cc1ccc(NC(=S)NC(Cc2ccccc2)c2ccccc2)cc1` (stereo unspecified): the growth inhibition in test [1] is 78.8% (active); in test [2] it was 79.2% (active); in test [3] it was -1.05%; in test [4], 78.5% (active); in test [5] it was 90% (active); in test [6] it was 85.2% (active).
`O=P(CCC(F)(F)C(F)(F)C(F)(F)C(F)(F)C(F)(F)C(F)(F)C(F)(F)F)(N1CC1)N1CC1`: the growth inhibition is 25.4% in test [1]; -1.9% in test [2]; 8.15% in test [3]; -9.75% in test [4]; -1.2% in test [5]; 1.95% in test [6].
As to `CCCCc1c(O)c2c(=O)n(C)c(=O)n3c4ccccc4n(c1=O)c23`, the growth inhibition in test [1] is -1.55%; in test [2] it was -9.7%; in test [3], -1%; in test [4], -22.1%; in test [5] it was -0.3%; in test [6] it was 10.8%.
With `Cc1nn(CCO)c(N)c1C(N)=O`, the growth inhibition is 5.35% in test [1]; -4.25% in test [2]; 5.55% in test [3]; -13.4% in test [4]; 4.9% in test [5]; 16.9% in test [6].
For the molecule `COC(=O)CC(NC(=O)C(Cc1ccccc1)NC(=O)OCc1ccccc1)C(=O)O` (stereo unspecified), the growth inhibition was 31.5% in test [1]; 9.15% in test [2]; 18.2% in test [3]; 11.7% in test [4]; 2.1% in test [5]; 23.1% in test [6].
Take `CC(O)CC(C)O` (stereo unspecified): the growth inhibition in test [1] was 1.9%; in test [2] it was -4.6%; in test [3] it was 2.95%; in test [4], -3.45%; in test [5], 6.15%; in test [6], 2.3%.
`C=CCNC(=O)C(=O)NCC=C`: the growth inhibition in test [1] is 3.65%; in test [2] it was -16.2%; in test [3], -11.2%; in test [4] it was -24.6%; in test [5] it was -8.25%; in test [6], 2.1%.
Turning to `CC1CC(=O)Nc2nc(N)ncc21` (stereo unspecified), the growth inhibition was 19.4% in test [1]; 21.8% in test [2]; 15.7% in test [3]; -3.8% in test [4]; 7.75% in test [5]; 3.9% in test [6].
For `CN(C)CCCCl`, the growth inhibition in test [1] is -16.1%; in test [2] it was -3.05%; in test [3], 8.75%; in test [4], -26.8%; in test [5], -15.5%; in test [6], -17.3%.
Take `Nc1nc(SCCc2ccccc2)nc2nc3c(c(-c4ccccc4)c12)CCCC3`: the growth inhibition in test [1] is -23.3%; in test [2] it was -10.6%; in test [3], -3.2%; in test [4], 2.35%; in test [5] it was 0.05%; in test [6] it was 5.1%.
As for `O=C(Cn1c(C(=O)c2ccccc2)nc2ccccc21)c1ccccc1`, the growth inhibition was -39.2% in test [1]; -16.6% in test [2]; -32.8% in test [3]; -8.95% in test [4]; -16.4% in test [5]; -18% in test [6].
For `COC(=O)CCC(=O)C(CC(=O)OC)C(=O)CCC(=O)NCCc1ccccc1` (stereo unspecified), the growth inhibition is -30.1% in test [1]; -21.9% in test [2]; -41.5% in test [3]; 2.4% in test [4]; -24.2% in test [5]; -31.4% in test [6].
On to `COc1cc(/C=N/NC(=O)N/N=C/c2cc(OC)c(OC)c(OC)c2)cc(OC)c1OC`, for which the growth inhibition is -37.9% in test [1]; -4.8% in test [2]; -11.1% in test [3]; 10.9% in test [4]; 0.95% in test [5]; 6.4% in test [6].
As for `CCOC(=O)/C(=C\c1ccccc1)c1nc2ccccc2[nH]1`, the growth inhibition was -1.2% in test [1]; -13.2% in test [2]; -15.4% in test [3]; -15.5% in test [4]; -14.7% in test [5]; -13.6% in test [6].
For the molecule `S=C(NCN1CCNCC1)C(=S)NCN1CCNCC1`, the growth inhibition in test [1] was -14.2%; in test [2], -9.55%; in test [3], -6.1%; in test [4], -12.1%; in test [5], -4.05%; in test [6] it was -9.6%.
For the molecule `CCc1cccc(C)c1NC(=O)C(=O)Cc1nc2ccccc2s1`, the growth inhibition in test [1] is 0.75%; in test [2] it was -7.6%; in test [3] it was -9.8%; in test [4], -2.15%; in test [5], -58%; in test [6], -6.15%.
For the molecule `O=C(CNC(=O)c1ccccc1)NCS(=O)(=O)O`, the growth inhibition in test [1] is 12.2%; in test [2], -3.6%; in test [3], 19%; in test [4], 14.7%; in test [5] it was 19.2%; in test [6], 11.3%.
In the case of `O=C(Oc1ccc[nH]c1=O)C1CC1`, the growth inhibition is 17.9% in test [1]; 7.45% in test [2]; 67.2% in test [3]; 14% in test [4]; 22.2% in test [5]; 38% in test [6].
